High-throughput results from PubChem BioAssay.
Rows were chosen to be rich in hits. Some 0.64% of all compounds tested hit in one or more screens of this group.
TR SRC2 fluor cs: Texas Red fluorescence interference in TRb-SRC2 counter-screen; TRb/SRC2 Texas Red total fluorescence interference; Potency, µM (series often up to 106 µM); actives 0.29% (n = 280,000); active = well fitted curve in either direction with a large enough effect; inconclusive = small, poorly fitted or top-dose-only effect
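Human TRβ ligand-binding domain (0.6 uM) and Texas Red SRC2 peptide (20 nM) in Tris buffer with 1 uM T3 and 5% DMSO were incubated with pinned compound for 5 hr at ambient temperature. Total fluorescence was computed as S + 2P (555/632 nm).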
BLM inh: inhibitors of human Bloom syndrome helicase BLM. recombinant BLM DNA unwinding, fluorescence dequenching. Potency, µM (titrated, usually from 56.1 µM), hits mostly inhibitors. actives 0.2% (n = 350,000); also: nearly all actives have a fitted effect of over 35% in size
RECQ1 inh-1: blocks DNA unwinding by human RECQ1. AID 2549. P46063. RECQ1 DNA unwinding, red fluorescence kinetic read. actives 0.54% (n = 240,000). Potency, µM (titrated, usually from 57.3 µM), usual class: inhibitors; also: nearly all actives have a fitted effect of over 30% in size
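RECQ1T1 50 nM; forked duplex (20 bp + 30-nt ss tails) 200 nM, ATP 2 mM final; pH 8.0, 2 mM MgCl2, 2.5 ug/ml poly(dI-dC); 15 min compound preincubation; discontinuous kinetic read over 2 h at RT.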
TRb SRC2 PPI: inhibitors of human thyroid hormone receptor beta-SRC2 interaction. TRbeta-SRC2 peptide binding, fluorescence polarization; receptor liganded with 1 µM T3. Potency, µM (doses to about 106 µM), most hits filed as inhibitors. actives 0.065% (n = 280,000). AID 1469; also: nearly all actives have a fitted effect of over 50% in size
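Fluorescence polarization of 20 nM Texas Red SRC2 peptide (20-aa NR interaction domain) bound to 0.6 uM human TRb ligand-binding domain, with 1 uM T3, after 5 hr at ambient temperature; inhibition seen as decreased polarization.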
RECQ1 conf: confirmation of human RECQ1 helicase inhibitors. shares compounds with RECQ1 inh-1. RECQ1 helicase DNA unwinding, fluorescence. Potency, µM (top dose mostly 229 µM), most hits filed as inhibitors. actives 28% (n = 610). AID 2708; also: nearly all actives have a fitted effect of over 45% in size
RECQ1 ADP FP: counter-screen for RECQ1 inhibitors: ADP displacement; ADP fluorescence polarization displacement counterscreen; shares compounds with RECQ1 inh-1; actives 27% (n = 530); Potency, µM (top dose mostly 228 µM), actives largely listed as inhibitors; also: nearly all actives have a fitted effect of over 45% in size
RECQ1 inh-2: RECQ1 helicase inhibition confirmed, round 2; shares compounds with RECQ1 inh-1; recombinant RECQ1 DNA unwinding, red fluorescence; Potency, µM (highest dose often 119 µM), hits mostly inhibitors; actives 15% (n = 1,100); AID 504841; also: nearly all actives have a fitted effect of over 50% in size
Large screens that a line does not name were inactive (follow-up assays come after a bar, where shown); [ ] = dose if it differs, or a comment. Unless noted, calls follow the shape of the dose curve; as a rule, active = well fitted curve in the direction sought with a large enough effect; inconclusive = small, poorly fitted or top-dose-only effect, or another doubt; inactive = no such curve, though single readings can be large; an effect the other way counts as inactive or inconclusive.

O=C(NCc1ccco1)[C@@H]1CSC2c3ccccc3C(=O)N21 (some centres undefined)	RECQ1 inh-1 inconclusive | RECQ1 inh-2 inconclusive
CCOC(=O)C1=NN(c2ccc(Cl)cc2Cl)C(C)(C(=O)OCC)C1 (centres undefined)	none (no result: BLM inh, RECQ1 inh-1)
CCn1c(C)nc2cc(C(=O)NNC(=S)Nc3ccc(C)cc3)ccc21	none
O=C1CCCC2=C1C(c1ccc(O)c(O)c1)c1c(ccc3ncccc13)N2 (centres undefined)	RECQ1 inh-1 11µM | RECQ1 conf inconclusive | RECQ1 ADP FP inconclusive | RECQ1 inh-2 inconclusive
CCCN(CCC)CCNC(=O)c1nn(C)c2c1CS(=O)(=O)c1ccccc1-2	none (no result: RECQ1 inh-1)
CCOc1cc(/C=C(/NC(C)=O)C(=O)O)cc(Cl)c1OCc1cccc(Br)c1	none | RECQ1 conf inconclusive | RECQ1 ADP FP inactive
Cc1cccc(C(=O)N=c2c(C#N)cc3c(=O)n4cccc(C)c4nc3n2Cc2ccco2)c1	RECQ1 inh-1 inconclusive | RECQ1 inh-2 inactive
CN(C)S(=O)(=O)c1ccc(NC(=O)Cc2ccc(S(=O)(=O)N3CCOCC3)s2)cc1	RECQ1 inh-1 inconclusive | RECQ1 inh-2 inconclusive
CCOCCOCCOC(C)=O	none (no result: BLM inh, RECQ1 inh-1)
O=[N+]([O-])c1ccc(-c2cnc(SCc3ccccc3Cl)[nH]2)cc1	RECQ1 inh-1 inconclusive | RECQ1 inh-2 inactive
O=C(CCCCn1c(=O)c2ccccc2n(Cc2cccc(F)c2)c1=O)NCCc1ccccc1	TR SRC2 fluor cs inconclusive (no result: RECQ1 inh-1)
O=C(CSc1nc2ccccc2c(=O)[nH]1)c1ccc(O)c(O)c1	RECQ1 inh-1 8.9µM | RECQ1 conf inconclusive | RECQ1 ADP FP inconclusive | RECQ1 inh-2 16µM
O=c1[nH]c2cc3c(cc2cc1CN(Cc1cccs1)Cc1nnnn1Cc1ccco1)OCCO3	RECQ1 inh-1 inconclusive | RECQ1 inh-2 inactive
O=C(O)C1Nc2c(O)cc(Cl)c([N+](=O)[O-])c2C2C=CCC12 (centres undefined)	TR SRC2 fluor cs 13µM[quencher], BLM inh 1.8µM, RECQ1 inh-1 1.8µM, TRb SRC2 PPI inconclusive | RECQ1 inh-2 inconclusive
CCn1c(SCC(=O)c2cc(C)n(CC3CCCO3)c2C)nc2ccccc21 (centres undefined)	RECQ1 inh-1 40µM | RECQ1 inh-2 inactive
CC(=O)Nc1ccc(-n2nnnc2SCC(=O)Nc2cccc(NC(=O)c3ccco3)c2)cc1	RECQ1 inh-1 inconclusive | RECQ1 inh-2 inconclusive
Cc1ccc(/C=C/C(=O)c2nc3ccccc3[nH]2)cc1	RECQ1 inh-1 10µM | RECQ1 conf inactive | RECQ1 ADP FP inactive | RECQ1 inh-2 inactive
COc1cc(NC(=O)CC2C(=O)N(c3cccc(C)c3)C(=O)N2Cc2ccco2)cc(OC)c1 (centres undefined)	none (no result: RECQ1 inh-1)
CCS(=O)(=O)N1CCc2cc(C(=O)N3CCN(c4ccccc4)CC3)ccc21	none (no result: RECQ1 inh-1)
Cc1ccc(S(=O)(=O)N2CCc3ccccc3C2CN2C(=O)c3ccccc3C2=O)cc1 (centres undefined)	RECQ1 inh-1 32µM | RECQ1 inh-2 inactive
